Our source for the AC50 and activity, negative = inhibition values is PubChem BioAssay AID1851 (National Center for Advancing Translational Sciences (NCATS), 2009).

Molecules are shown by their SMILES. Out of some 16,000 compounds screened, about 5,700 (36%) were called active. Inconclusive results (about 24%) are left out. This is one part of the list. Values without a mark were called inactive. Calls follow the shape of the dose curve; as a rule, active = well fitted curve in the direction sought with a large enough effect; inconclusive = small, poorly fitted or top-dose-only effect, or effect the other way; inactive = no such curve, though single readings can be large or run the other way.
% is scaled to controls: 0 for no effect and ±100 for the full control effect.

For this test, the target named is Cytochrome P450 1A2 (Homo sapiens) (UniProt P05177). The experiment in a line: Cytochrome panel assay with activity outcomes. To be noted: recombinant CYP, pro-luciferin dealkylation, luminescence, p450-cyp1a2; series mostly up to 57.1 µM.
Sequence of Cytochrome P450 1A2 (Homo sapiens) (P05177 whole entry, looked up): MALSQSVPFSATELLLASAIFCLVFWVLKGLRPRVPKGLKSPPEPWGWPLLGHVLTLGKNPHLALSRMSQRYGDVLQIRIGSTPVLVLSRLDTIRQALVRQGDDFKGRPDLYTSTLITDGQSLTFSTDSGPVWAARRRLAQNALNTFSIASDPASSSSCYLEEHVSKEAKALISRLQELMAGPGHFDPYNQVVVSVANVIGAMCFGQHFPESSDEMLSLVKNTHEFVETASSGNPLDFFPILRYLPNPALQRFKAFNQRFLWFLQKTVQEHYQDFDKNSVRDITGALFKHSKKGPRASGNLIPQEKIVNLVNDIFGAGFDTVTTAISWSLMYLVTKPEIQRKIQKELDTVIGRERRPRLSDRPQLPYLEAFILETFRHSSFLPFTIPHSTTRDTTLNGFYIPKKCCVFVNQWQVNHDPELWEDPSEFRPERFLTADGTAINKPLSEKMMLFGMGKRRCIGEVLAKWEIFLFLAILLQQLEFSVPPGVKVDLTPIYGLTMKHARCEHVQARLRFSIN
Broadly, the AC50 is the midpoint of the concentration-response curve, whichever way the signal moves. Turning to `Cc1cc(N)c2ccccc2[n+]1CCCCCCCCCCCCCC[n+]1c(C)cc(N)c2ccccc21`, the AC50 result was “inactive”.

Take `Cn1c(=O)c2[nH]c(CCC(=O)O)nc2n(C)c1=O`: the activity, negative = inhibition was -3.23% [at 11.4 µM].

With `COCCNC(=O)c1cc(-c2cccc(OC)c2)on1`, the AC50 is 12.6 µM (active).

`O=C(O)CSCCc1ccccc1`: the activity, negative = inhibition is -15.5% [at 11.4 µM].

For `Cc1ccc(C)c(NC(=O)NCc2ccc(Cl)cc2)c1`, the AC50 is 0.794 µM (active).

As to `Cc1cc2c(nc1C)CCCN2C[C@H](C)O/N=C1/[C@H]2O[C@@H]2[C@@H](O)[C@H]2[C@H]1CCn1c(=O)n(-c3ccccc3)c(=O)n12`, the activity, negative = inhibition is 2.9% [at 11.4 µM].

For `Cc1ccccc1OCCNc1ccc(C(F)(F)F)cc1[N+](=O)[O-]`, the AC50 is 0.891 µM (active).

As for `O=C1C(SCCO)=C(SCCO)C(=O)c2ccccc21`, the AC50 was 0.631 µM (active).

As to `Cc1oc(-c2ccccc2Cl)nc1CSCC(=O)NC1CC1`, the AC50 was 15.8 µM (active).

As to `COC(=O)c1ccc(NC(=O)N2CCC(O)(c3cccnc3)CC2)cc1`, the AC50 result was “inactive”.

Take `COC(=O)C1C(O)=C(C=NCc2ccccc2)C(=O)CC1(C)C` (centres undefined): the AC50 result is “inactive”.

`Cc1cc(C(=O)Nc2ccc(N3CCOCC3)cc2)c2ccccc2n1`: the half-maximal activity concentration (AC50) is 10 µM (active).

Turning to `C[C@H](NCCc1ccc(O)cc1)[C@@H](O)c1ccc(O)cc1`, the AC50 entry is “inactive”.

Turning to `Cc1cc(NC(=O)CSc2nc3ccsc3c(=O)n2CCCCC(=O)O)no1`, the AC50 result was “inactive”.

As to `O=C1CC[C@H](N2C(=O)c3ccccc3C2=O)C(=O)N1`, the AC50 entry is “inactive”.

With `Cn1c(=O)c2c(nc(N3CCN(c4ccccn4)CC3)n2Cc2ccccc2Cl)n(C)c1=O`, the AC50 result is “inactive”.

Consider `CC(C)[C@H]1C(=O)C(C(N)=O)=C(O)[C@]2(O)C(=O)C3=C(O)c4c(O)ccc(N(C)C)c4C[C@H]3C[C@@H]12`, for which the AC50 entry is “inactive”.

Consider `CC(C)(C)NC[C@H](O)COc1cccc2c1CCCC2=O`, for which the AC50 entry was “inactive”.

Turning to `Cc1cnc(CNc2nc(-c3ccc(N(C)C)cc3)nc3ccccc23)cn1`, the concentration at half-maximal activity (AC50) is 3.16 µM (active).

Turning to `COc1cc(C2SCCCCCCCCCCSC(c3ccc(O)c(OC)c3)SCCCCCCCCCCS2)ccc1O` (centres undefined), the activity, negative = inhibition was -6.91% [at 2.29 µM].

Take `O=C(OCc1cccc(F)c1)c1ccc2c(c1)-c1ccccc1C2=O`: the AC50 was 3.55 µM (active).

For `CC(C)=CCC/C(C)=C/CO/N=C1/[C@H]2O[C@@H]2[C@@H](O)[C@H]2[C@H]1CCn1c(=O)n(Cc3cc4c(cc3Cl)OCO4)c(=O)n12`, the activity, negative = inhibition is -2.22% [at 11.4 µM].

Regarding `CC(C(=O)Nc1cccnc1)N1C(=O)C2C3C=CC(C3)C2C1=O` (centres undefined), the AC50 result was “inactive”.

As for `COCCCn1nnnc1SCC(=O)N1CCCC1`, the AC50 result was “inactive”.

Turning to `Cc1cc(=O)[nH]c(-n2[nH]c3c(c2=O)CCCC3)n1`, the AC50 result was “inactive”.

On to `NCC[C@H](O)C(=O)N[C@H]1C[C@@H](N)[C@@H](O[C@H]2O[C@@H](CN)[C@@H](O)[C@@H](O)[C@@H]2O)[C@@H](O)[C@@H]1O[C@H]1O[C@@H](CO)[C@@H](O)[C@@H](N)[C@@H]1O`, for which the AC50 result is “inactive”.

Turning to `CCc1nnc(NC(=O)CCC(=O)N2CCN(c3ccccn3)CC2)s1`, the AC50 result was “inactive”.

Take `Cc1ccc(C(=O)COC(=O)c2ccccc2N2C(=O)C3C4CCC(C4)C3C2=O)cc1C` (centres undefined): the AC50 entry is “inactive”.

Regarding `O=C(NC(=S)Nc1cccc(Cl)c1N1CCCCC1)c1cccs1`, the AC50 was 10 µM (active).

Consider `NC(N)=NC(N)=Nc1ccccc1` (tested in a mixture with another compound), for which the AC50 is 3.16 µM (active).

Take `CCN1CCN(c2nn3c(=O)c4ccccc4nc3c3ccccc23)CC1`: the AC50 was 6.31 µM (active).

As to `CCCCC#Cc1nc(N)c2ncn([C@@H]3O[C@@H](C(=O)NCC)[C@H](O)[C@@H]3O)c2n1`, the AC50 result is “inactive”.

On to `CCOC(=O)n1c(=O)n(Cc2c(Cl)cccc2Cl)c2ccccc21`, for which the AC50 was 14.1 µM (active).

As for `O=C(Nc1ccccc1)N1CCOCC1`, the AC50 entry was “inactive”.

Regarding `CC(=O)Nc1nc(NC(C)=O)c2[nH]c(CO)nc2n1`, the activity, negative = inhibition was -14.4% [at 11.4 µM].

On to `CC(CCC(=O)O)(c1cc(Br)c(O)c(Br)c1)c1cc(Br)c(O)c(Br)c1`, for which the activity, negative = inhibition is -17.9% [at 2.29 µM].

As to `COc1ccccc1-c1nc(N(C)C)c2ccccc2n1`, the concentration at half-maximal activity (AC50) was 0.398 µM (active).

Turning to `COc1cc(C(=O)OCC(=O)Nc2cc(C)on2)cc(OC)c1OC`, the AC50 result is “inactive”.

For the molecule `O=[N+]([O-])c1ccc(N2CCCCC2)c(Cl)c1N1CCCCC1`, the AC50 was 2 µM (active).

Consider `CN1CCCC1CCNC1C2CC3CC(C2)CC1C3` (centres undefined), for which the AC50 entry was “inactive”.

`CC(=O)NS(=O)(=O)c1ccc(N)cc1`: the activity, negative = inhibition is 4.18% [at 25.6 µM].

With `CC1CN(C2CCN(C(=O)c3cccc(Cl)c3)CC2)CC(C)O1` (centres undefined), the AC50 result is “inactive”.

Take `CCN=C1NN=C(c2ccc(C)cc2)CS1`: the AC50 was 20 µM (active).

As for `FC(F)(F)c1cc(-c2ccco2)nc(NCc2cccs2)n1`, the AC50 is 0.158 µM (active).

For the molecule `Nc1ccc(S(=O)(=O)c2ccc(NC(=O)c3cccnc3)cc2)cc1`, the activity, negative = inhibition is -21.1% [at 2.29 µM].

For the molecule `Nc1ncnc2nn([C@H]3O[C@@H](CO)[C@@H](O)[C@H]3O)nc12`, the activity, negative = inhibition is -11.4% [at 11.4 µM].

Regarding `Cc1c(NC(=O)Nc2c(Cl)cccc2Cl)c(=O)n(-c2ccccc2)n1C`, the activity, negative = inhibition is -6.85% [at 11.4 µM].

`CN(C)c1ccc(-c2ccc3ncnc(NCc4ccccc4)c3c2)cc1`: the AC50 was 0.501 µM (active).

In the case of `COc1ccc(OC)c2[nH]c(=O)c(CCNS(=O)(=O)c3ccc(Cl)cc3)cc12`, the AC50 is 12.6 µM (active).

Turning to `CCc1ccc(N2CC(C)Cn3c2nc2c3c(=O)n(CCN3CCOCC3)c(=O)n2C)cc1` (centres undefined), the AC50 result was “inactive”.

Turning to `N#C/C(=C\c1cc([N+](=O)[O-])c(N2CCCCC2)cc1N1CCCCC1)c1nn(-c2ccccc2)c(N)c1C#N`, the AC50 result was “inactive”.

Consider `C/C(=N\OC(=O)NC1CCCCC1)c1sc(-c2ccccc2)nc1C`, for which the AC50 is 7.08 µM (active).

Turning to `CN(C)S(=O)(=O)c1cc([N+](=O)[O-])ccc1N1CCCCCC1`, the AC50 was 14.1 µM (active).

On to `Cc1noc(C)c1-c1nc(N2CCN(C)CC2)c2ccccc2n1`, for which the AC50 is 0.316 µM (active).

Consider `CCO/C([O-])=N/c1c[n+](N2CCOCC2)no1`, for which the activity, negative = inhibition is -15.8% [at 25.6 µM].

With `N#Cc1cccc(-c2cc(NCc3ccccc3)ncn2)c1`, the AC50 is 1 µM (active).

With `Cc1ccccc1C(=O)NN(C)c1nc2ccccc2nc1C(F)(F)F`, the AC50 entry is “inactive”.

On to `CN1CCN(c2ncc3nc(-c4ccc(F)cc4)c(=O)n(C4CC4)c3n2)CC1`, for which the AC50 was 12.6 µM (active).

As for `COC(=O)C/C=C\[C@@H](C)[C@@H](CO)NS(=O)(=O)c1ccc(C)cc1`, the activity, negative = inhibition was -0.334% [at 11.4 µM].

With `NC(N)=NC(N)=Nc1ccccc1`, the AC50 was 31.6 µM (active).

With `CCCCN1C(=O)C(NC(=O)c2cccnc2)(C(F)(F)F)C2=C1CC(C)(C)CC2=O` (centres undefined), the AC50 entry was “inactive”.

Consider `Clc1ccccc1-c1cc(NCc2cccnc2)ncn1`, for which the AC50 is 3.16 µM (active).

On to `COc1cccc(Nc2ncc3nc(C)c(=O)n(C)c3n2)c1`, for which the AC50 was 1 µM (active).

Consider `COc1ccc(NC(=O)CSc2nc(-c3ccc(C)cc3)cc(C(F)(F)F)c2C#N)cc1`, for which the AC50 entry is “inactive”.

Turning to `COC(=O)[C@H](Cc1ccccc1)NC(=O)N1CCN(Cc2ccccc2)CC1`, the AC50 entry was “inactive”.

With `Cc1ccc(NC(=S)/C(=C(\[O-])c2ccc(C)c([N+](=O)[O-])c2)[n+]2ccccc2)cc1C`, the AC50 is 14.1 µM (active).

As for `Cc1cccc(CNc2ncncc2-c2ccccc2C)c1`, the AC50 is 2.51 µM (active).

`CCOC(=O)c1cnc2cc(-c3ccc(C)cc3)nn2c1-c1ccccc1`: the AC50 was 2.24 µM (active).

For `c1ccc(Nc2nc(-c3ccc4c(c3)OCO4)nc3ccccc23)cc1`, the AC50 is 1.26 µM (active).

Regarding `CC(C)NC(=O)CC(=O)N/N=C/c1ccc(Br)cc1`, the AC50 is 1.41 µM (active).

In the case of `CCC1(C)Cc2c(sc3nnn(CC(=O)Nc4ccc(C)cc4)c(=O)c23)CO1` (centres undefined), the AC50 is 14.1 µM (active).

In the case of `COCCn1c(=O)c(-c2cc(F)cc(F)c2)nc2cnc(Oc3ccccc3)nc21`, the AC50 is 5.01 µM (active).

Turning to `Cc1ccc(C(=O)NC(=S)NCC2CCCO2)cc1` (centres undefined), the AC50 is 7.08 µM (active).

Turning to `Cc1ccc(-c2ccc(/C=N\NC(=O)c3cc4c(ccc5ccccc54)o3)o2)cc1[N+](=O)[O-]`, the AC50 was 22.4 µM (active).

In the case of `Clc1ccc(COc2ccccn2)cc1Cl`, the AC50 entry is “inactive”.

Consider `Cc1cccc(CN(C)CCc2ccccn2)c1`, for which the AC50 entry is “inactive”.

`CC1=N[C@@](C)(COC(=O)[C@]2(C)N[C@](C)(CO)CO2)COC1=O`: the activity, negative = inhibition was 6.88% [at 2.29 µM].

As for `CC(C)C[C@H](NC(=O)[C@@H]1O[C@H]1C(=O)O)C(=O)NCCCCN=C(N)N`, the AC50 result was “inactive”.

Take `CCOC(=O)c1cc(-c2ccc(Cl)cc2)nc2c1c(C)nn2CCC#N`: the concentration at half-maximal activity (AC50) was 0.891 µM (active).

For `C[N+](C)(C)CCN(Cc1ccc(Cl)cc1)c1ccccn1`, the AC50 entry was “inactive”.

In the case of `CCN1CCc2nc(N)oc2CC1`, the AC50 entry is “inactive”.

Take `O=C(c1cnn(-c2ccccc2)c1)c1ccc2ccccc2c1O`: the AC50 was 2.51 µM (active).

For `O=C(O)[C@@H](O)Cc1ccccn1`, the activity, negative = inhibition is -9.06% [at 11.4 µM].

As for `C[C@@H](CSC(=N)N)C(N)=O`, the activity, negative = inhibition was -6.57% [at 2.29 µM].

On to `COc1ccc(-n2c(=O)c(-c3cn(C)c4ccccc34)nc3cnc(N4CCNCC4)nc32)cc1`, for which the AC50 is 15.8 µM (active).

On to `Oc1ccc(Cn2c(-c3ccc(O)cc3)nc3ccccc32)cc1`, for which the activity, negative = inhibition is -5.47% [at 11.4 µM].

Take `CCOc1cc(/C=N/O)cc(Cl)c1OC`: the half-maximal activity concentration (AC50) is 1.41 µM (active).

On to `COc1ccc(S(=O)(=O)NCCC(=O)NC(C)c2ccccc2)cc1` (centres undefined), for which the AC50 entry was “inactive”.

Take `Cc1ccc(S(=O)(=O)N[C@H](C(=O)O)C(C)C)cc1`: the activity, negative = inhibition is -11% [at 11.4 µM].
